Screening data (PubChem)
Mdm2-MdmX inh: inhibitors of human Mdm2-MdmX association, primary screen, cell-based, luminescence, split luciferase, SaOS-2, uHTS | SaOS-2 split-luciferase Mdm2/MdmX complementation | 330,000 compounds, 3% hits | AID 485346, 2010 | inhibition, % at 8 µM;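 active means inhibition of at least 50% at 8 µM in the primary screen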
Target sequence (O15151 whole entry, looked up): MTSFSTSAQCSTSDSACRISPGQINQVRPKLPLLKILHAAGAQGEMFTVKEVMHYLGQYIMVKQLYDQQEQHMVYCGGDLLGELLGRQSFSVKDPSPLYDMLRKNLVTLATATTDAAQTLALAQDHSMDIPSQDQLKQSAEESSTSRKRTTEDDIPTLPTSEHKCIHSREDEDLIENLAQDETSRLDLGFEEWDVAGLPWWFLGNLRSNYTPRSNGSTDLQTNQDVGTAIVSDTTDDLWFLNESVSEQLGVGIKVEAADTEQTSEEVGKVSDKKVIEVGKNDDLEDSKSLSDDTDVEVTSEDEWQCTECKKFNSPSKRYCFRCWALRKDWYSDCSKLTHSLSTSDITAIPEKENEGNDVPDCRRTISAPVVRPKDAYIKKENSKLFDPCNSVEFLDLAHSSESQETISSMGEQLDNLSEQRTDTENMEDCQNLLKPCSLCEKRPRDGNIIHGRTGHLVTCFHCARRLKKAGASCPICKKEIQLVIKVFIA
Target sequence (Q00987 whole entry, looked up): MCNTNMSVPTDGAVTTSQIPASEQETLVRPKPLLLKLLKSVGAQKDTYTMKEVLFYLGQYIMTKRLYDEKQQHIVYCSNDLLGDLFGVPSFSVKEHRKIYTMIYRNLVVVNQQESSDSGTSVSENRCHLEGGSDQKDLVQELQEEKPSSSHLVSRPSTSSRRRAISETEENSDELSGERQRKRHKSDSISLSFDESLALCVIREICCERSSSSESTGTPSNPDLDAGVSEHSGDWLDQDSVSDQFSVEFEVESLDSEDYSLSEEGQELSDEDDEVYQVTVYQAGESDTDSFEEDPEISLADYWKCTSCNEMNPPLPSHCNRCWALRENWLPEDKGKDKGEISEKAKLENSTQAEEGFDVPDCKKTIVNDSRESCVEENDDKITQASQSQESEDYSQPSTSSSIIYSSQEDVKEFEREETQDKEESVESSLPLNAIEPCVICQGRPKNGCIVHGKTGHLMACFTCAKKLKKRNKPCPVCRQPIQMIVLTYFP
SKKanGAS inh: S. pyogenes SKKanGAS growth inhibitors in kanamycin, primary screen, streptokinase expression inhibitor project, SKKanGAS strain, BacTiter-Glo luminescence. 6 h. inhibition, % at 7.5 µM. 300,000 compounds, 1.3% hits. AID 1662, 2009;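 active means mean replicate score, as percent of positive control median, at least 50; inconclusive means mean below 50 but one replicate at or above 50; inactive means mean and every replicate below 50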;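 further: strain carries kanamycin resistance gene driven by streptokinase promoter and grows in 40 µg/ml kanamycin; loss of luminescence reflects streptokinase promoter inhibition or plain growth inhibition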
Beta apoptosis: inhibitors of cytokine-induced beta cell apoptosis, primary screen, luminescence; INS-1E cytokine-induced death, ATP luminescence, 48 h; percent of positive-control rescue, neutral wells zero; protection from apoptosis, % (no concentration beside the values); 300,000 compounds, 0.8% hits; AID 435005, 2010;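 active means Every replicate reaches about 75%, or at least half do and their mean reaches it too, limit read from the data; inconclusive means At least half of replicates reach the limit but their mean does not; inactive means Under half of replicates reach the limit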;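 further: higher means more ATP so stronger rescue from cytokine killing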
MPTP inh: mitochondrial permeability transition pore inhibitors, primary screen, biochemical, isolated mouse mitochondria, absorbance; Ca2+ swelling absorbance, 30 min; inhibition, % at 10 µM; 360,000 compounds, 1.4% hits; AID 602449, 2012;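 active means inhibition of 50% or more, scaled per plate between neutral and stimulator controls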
NR3A LBD binder: binders of NR3A ligand-binding domain, primary screen, biophysical, differential scanning fluorimetry, uHTS | Glutamate receptor ionotropic, NMDA 3A (GRIN3A) ligand-binding domain | NR3A LBD differential scanning fluorimetry, Tm shift; 0% = protein alone, 100% = glycine-bound protein | Tm shift relative to glycine control, % at 25 µM | 340,000 compounds, 2.5% hits;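 active means melting temperature shift of at least 10% of the positive control shift, at one fixed dose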
CSC inhib: cancer stem cell viability inhibitors, primary screen, luminescence; cancer stem cell-like cells viability; inhibition, % at 7.5 µM; 300,000 compounds, 1.1% hits; AID 2717, 2010; in the data active means inhibition above about 75%; inconclusive means no clear call, values can overlap the other calls; tested in HMLE shEcad cells
Numbers stand for hits; 0 = inactive; ? = inconclusive; - = not tested or not shown. Rows were chosen to be rich in hits. Some 6.9% of all compounds tested hit in one or more screens of this group.

SMILES | Mdm2-MdmX inh | SKKanGAS inh | Beta apoptosis | MPTP inh | NR3A LBD binder | CSC inhib
CCCCCOc1ccc(/C=C/c2c([N+](=O)[O-])c(=O)n(C)c(=O)n2C)cc1 | 0 | 60 | 0 | 0 | 0 | 0
Clc1ccc(C2=Nn3c(nnc3-c3cccs3)SC2)cc1 | 0 | 0 | 0 | 0 | 0 | 0
CCCOC(=O)c1c(-c2ccc(OC)cc2)oc2ccc(-c3ccc(OC)nc3)cc12 | 0 | 0 | 0 | 0 | 15 | 0
COc1ccc(/C=N/NC(=O)c2ccc(CN3c4cccc5cccc(c45)S3(=O)=O)cc2)cc1 | 0 | 0 | 0 | 0 | 22 | 0
COC(=O)[C@]1(C)N[C@H](CN(C)C(=O)Nc2ccc(OC)cc2)[C@@H]2C(=O)N(C)C(=O)[C@@H]21 | 0 | - | 0 | 0 | 13 | -
COc1ccc2[nH]c(C)c(CCNC(=S)Nc3ccc(F)cc3)c2c1 | 0 | 0 | 0 | 0 | 11.8 | 0
CCCCn1c(-c2ccccc2C)nc2cc3[nH]c(=O)c(C(C)C)nc3cc21 | 0 | 0 | 0 | 0 | 0 | 0
Cc1cc(C)cc(C(=O)Nc2nnc(SCC(=O)NCC3CCCO3)s2)c1 (configuration not stated) | 0 | 0 | 0 | 0 | 0 | 0
CC(NC(=O)CN(C)Cc1cccs1)c1ccccc1 (configuration not stated) | 0 | 0 | 0 | 0 | 0 | 0
CCNC(=S)Nc1ccc2c(c1)oc1ccccc12 | 0 | 0 | 0 | 0 | 10 | 0
CC(C)=CCC/C(C)=C/CNC(=O)C[C@H]1C[C@H](C(=O)N2CCCCC2)[C@@]2(CCc3ccccc3)c3[nH]c4cc(CCC(=O)N(C)C)ccc4c3CCN2C1=O | 0 | - | - | 0 | 0 | -
C(=N\Nc1nc(Nc2ccccc2)nc(N2CCCCC2)n1)/c1ccco1 | 0 | 81 | 0 | - | - | 0
O=C(OCc1nnc(-c2ccccc2)o1)C1CCN(C(=O)c2ccc(Cl)cc2)CC1 | 0 | - | - | 0 | 0 | -
CCOc1ccc(/C=C/C2=Cc3c(sc(NC(=O)CSc4n[nH]c(N)n4)c3C#N)C(C)(C)C2)cc1 | 0 | 0 | 0 | 0 | 14 | 0
O=C(c1cc2c(s1)CCCC2)N1CCN(S(=O)(=O)c2ccccc2C(F)(F)F)CC1 | 0 | 0 | 0 | 0 | 0 | 0
COc1cc(OC)c(N(C)S(=O)(=O)c2cccc(C(=O)OCC(=O)c3c[nH]c4ccccc34)c2)cc1Cl | 0 | 0 | - | 0 | 25.9 | -
Cc1cc(C)c(OCCCCN2CCC(C)CC2)c(Br)c1 | 0 | 0 | 0 | 0 | 0 | 82.2
CCn1c(=O)c(C(=O)NCc2ccccc2OC)c(O)c2ccccc21 | 0 | 0 | 0 | 0 | 0 | 76
CCOc1ccccc1OCC(=O)OC(C)C(=O)Nc1ncc(Cl)cc1Cl (configuration not stated) | 0 | - | 0 | 0 | 0 | -
Cc1cccc(CN2CCN(C(c3ccccc3)c3ccc(Cl)cc3)CC2)c1 (configuration not stated) | 0 | 0 | 0 | 0 | 0 | 86
O=C1c2[nH]nc(-c3ccccc3O)c2C(c2cccc(Cl)c2)N1Cc1ccco1 (configuration not stated) | 0 | 49.6 | 0 | 0 | 0 | 92.1
CC(=O)Nc1ccc(S(=O)(=O)Nc2ccccc2C(=O)N2CCCC2)cc1 | 0 | 0 | 0 | 0 | 0 | 0
Cc1nonc1NC(=O)CSc1nnc(-c2ccoc2C)n1C | 0 | 0 | 0 | 0 | 20 | 0
COc1cc(/C=C/C(=O)OCC(=O)c2c(N)n(C)c(=O)n(C)c2=O)ccc1OCC#N | 0 | 56 | 0 | 0 | 0 | 0
C=C1CCN([C@@H](C)C(=O)NCCCCCC)S(=O)(=O)c2ccccc21 | 0 | 0 | 0 | 0 | 0 | 0
SMILES | Mdm2-MdmX inh | SKKanGAS inh | Beta apoptosis | MPTP inh | NR3A LBD binder | CSC inhib
NS(=O)(=O)c1ccc(NC(=O)COC(=O)C2CC2)cc1 | 0 | - | 0 | 0 | 0 | 0
C(=N\n1cnnc1)/c1ccc(OCc2ccccc2)cc1 | 0 | 0 | 0 | 0 | 0 | 0
O=C(CSc1nc2ccccc2c(=O)n1-c1ccc(F)cc1F)c1c[nH]c2ccccc12 | 0 | 0 | 0 | 0 | 19.2 | 0
O=C(NCc1cccc(C(F)(F)F)c1)C1CCCN(c2cnccn2)C1 (configuration not stated) | 0 | 0 | 0 | 0 | 0 | 0
OCc1ncc(-c2ccccc2)s1 | 0 | 0 | 0 | 0 | 10.3 | 0
CCN(C[C@H]1N[C@@](C)(C(=O)OC)[C@H]2C(=O)N(Cc3ccccc3)C(=O)[C@@H]12)C(=O)NC(C)C | 0 | - | 0 | 0 | 14 | -
CCCNC(=O)C(Cc1ccccc1)NC(=O)c1ccc(C(F)(F)F)cc1 (configuration not stated) | 0 | - | 0 | 0 | 0 | 0
C=CCN(c1ccccc1OC)S(=O)(=O)c1cccc(C(=O)OCC(=O)c2c[nH]c3ccccc23)c1 | 0 | 0 | 0 | 0 | 28.7 | 0
O=c1[nH]c(NCc2ccccc2)nc2c1CCC2 | 0 | 0 | 0 | 0 | 0 | 0
CC(C)=CCOc1ccc([C@@H]2COc3c(ccc4c3C=CC(C)(C)O4)C2)c(O)c1 | 0 | 100 | 0 | 0 | 15 | 102
O=P(COCCOCCOCP(=O)(c1ccccc1)c1ccccc1)(c1ccccc1)c1ccccc1 | 0 | 0 | 0 | 0 | 0 | 0
Cc1ccc(-n2cc(CNCCc3cscn3)c(-c3ccc(F)cc3)n2)cc1 | 0 | 0 | - | 0 | 0 | 0
O=C(Nc1ccccc1)OCCNC(=O)c1cccc(Br)c1 | 0 | 0 | 0 | 0 | 0 | 0
Cc1ccc(C(=O)Nc2ccc(C)c(S(=O)(=O)Nc3ccccc3Cl)c2)s1 | 0 | 0 | 0 | 0 | 11 | 0
CCS(=O)(=O)N1Cc2ccccc2CC1C(=O)Nc1nnc(SCc2ccc(F)cc2)s1 (configuration not stated) | 0 | 54 | 0 | 0 | 0 | 0
COc1ccc(C2=NN(C(=O)CCCC(=O)O)C(c3cn(-c4ccccc4)nc3-c3ccccc3)C2)cc1 (configuration not stated) | 0 | 0 | 0 | 0 | 0 | 0
C[C@H](CO)N1C[C@H](C)[C@@H](CN(C)C(=O)Nc2ccc(C(F)(F)F)cc2)Oc2ccc(NC(=O)Nc3ccc4c(c3)OCO4)cc2C1=O | 0 | - | - | 0 | 11 | -
O=C(c1cccs1)N1N=C(c2ccccc2)CC1c1ccccc1 (configuration not stated) | 0 | 57 | 0 | 0 | 0 | 0
Cc1nn(-c2ccccc2)c2nc(N)c(C#N)c(-c3ccc(C(C)(C)C)cc3)c12 | 0 | 0 | 0 | 0 | 0 | 94
COc1cc(NC(=O)c2ccc(N)nc2)cc(C(=O)Nc2cccc(C(F)(F)F)c2)c1 | 0 | 0 | 0 | 0 | 30 | 0
O=C(NNC(=O)c1cc2cc(Br)ccc2oc1=O)c1ccc(O)cc1O | 0 | 0 | 0 | 0 | 17 | 77
CC(=O)Nc1ccc2c(CSc3nnc(N)s3)cc(=O)oc2c1 | 0 | 0 | 0 | 0 | 0 | 0
COc1ccccc1NC(=O)Nc1nc(CC(=O)Nc2ccc(F)c(F)c2)cs1 | 0 | 0 | 0 | 0 | 33.9 | 0
c1ccc(-c2cc(-c3ccccc3)on2)cc1 | 0 | 0 | 0 | 0 | 30.1 | 0
CCCN(c1ccccc1F)S(=O)(=O)c1c[nH]c(C(=O)OC)c1 | 0 | 0 | - | 0 | 0 | 0
Cc1ccc(NC(=O)CN2C(=O)CCS(=O)(=O)c3ccccc32)cc1Cl | 0 | 0 | 0 | 0 | 15.1 | 0
COc1cccc(CC(=O)OCC(=O)N(C)CC(=O)Nc2ccc(Cl)c(C(F)(F)F)c2)c1 | 0 | 0 | - | 0 | 0 | 0
